# Laboratory results published in PubChem BioAssay (EPA / NIEHS).
# Several values for one entry are separate records, joined by “and”; a condition that tells them apart may be missing. Equal entries are not always repeated. Results filed as inconclusive are left out. Activity calls are given as the source filed them. The calls were made as follows, unless noted: active = hit-call score of the fitted dose curve at least 0.9, where 1 is the maximum; inactive = score below 0.9.
# How the values were obtained:
# [1] = read-out: Monokine induced gamma interferon (MIG), CXCL9 (gene 4283); experiment: BSK_SAg_MIG: BioMAP Diversity Plus: SAg Assay for Monokine induced gamma interferon (MIG) Biomarker Activity (AID 2283092); settings: primary human HUVEC with PBMC; actives raise or lower the signal
# Summary of the method: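 Measures CXCL9 protein by ELISA in a human vascular primary-cell co-culture (umbilical vein endothelium with PBMC) 24 h after chemical addition. Activity is scored up or down from the DMSO control.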
# [2] = BSK_SAg_PBMCCytotoxicity: PBMC Cytotoxicity Assessment in the BioMAP Diversity Plus: SAg Assay (AID 2283093); settings: primary human HUVEC with PBMC;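 also: PBMC viability measured as Alamar Blue reduction fluorescence at 546/580 nm; fitted both ways against DMSO so a hit may be loss or gain of signal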;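 as to AC50: PBMC superantigen activated with SEB plus TSST-1 one hour after compound addition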
# Summary of the method: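 Human umbilical vein endothelial cells co-cultured with PBMC; PBMC (75,000/well) pre-treated with compound 1 h, then activated with SEB and TSST-1 (20 ng/mL final each) for 90 h. Alamar Blue added 6 h, fluorescence 546/580 nm; bidirectional fit versus DMSO.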
# [3] = BSK_SAg_Proliferation: Cell Proliferation Assessment in the BioMAP Diversity Plus: SAg Assay (AID 2283095); settings: primary human HUVEC with PBMC;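 also: relative cell number as total protein by SRB absorbance in sub-confluent culture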
# Summary of the method: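 Human umbilical vein endothelial cells co-cultured with peripheral blood mononuclear cells; total protein measured by sulforhodamine B staining (0.1% SRB after 10% TCA fixation), absorbance at 560 nm, at 96 h. Bidirectional fit against DMSO baseline.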
# [4] = BSK_SAg_SRB: Viability Assessment in the BioMAP Diversity Plus: SAg Assay (AID 2283096); settings: primary human HUVEC with PBMC;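 also: cells read one day after compound addition; hits may be either gain or loss of signal compared with DMSO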
# Summary of the method: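 Endothelial/PBMC primary human co-culture; compound 24 h; fix 10% TCA, stain 0.1% SRB, A560; protein content as cytotoxicity proxy; bidirectional curve fit, DMSO = baseline.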
# [5] = biological target: human CYP2B6, CYP2B6 (gene 1555) (UniProt P20813); experiment: NVS_ADME_hCYP2B6: NovaScreen (NVS) CYP450-related Enzyme Activity (ADME) Assay for human CYP2B6 (AID 2283101; active = hit-call score of the fitted dose curve at least 0.9, where 1 is the maximum)
# human CYP2B6, CYP2B6 (gene 1555), sequence (P20813 whole entry, looked up): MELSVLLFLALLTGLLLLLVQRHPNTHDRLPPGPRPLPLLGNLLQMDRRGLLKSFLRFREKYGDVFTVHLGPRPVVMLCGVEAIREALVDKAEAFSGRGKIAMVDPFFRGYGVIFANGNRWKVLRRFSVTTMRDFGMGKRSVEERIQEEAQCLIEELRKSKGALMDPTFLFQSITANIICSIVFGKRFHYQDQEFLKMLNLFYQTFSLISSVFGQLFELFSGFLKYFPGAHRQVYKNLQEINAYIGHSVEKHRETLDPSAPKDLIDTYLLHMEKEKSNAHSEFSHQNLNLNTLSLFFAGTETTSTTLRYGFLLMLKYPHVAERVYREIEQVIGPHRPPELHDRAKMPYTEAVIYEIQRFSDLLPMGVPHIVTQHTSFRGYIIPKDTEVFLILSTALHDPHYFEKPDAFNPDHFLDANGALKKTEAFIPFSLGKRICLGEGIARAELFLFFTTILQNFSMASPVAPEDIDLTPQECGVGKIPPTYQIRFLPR
# Summary of the method: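 Recombinant protein, specific fluorescent substrate, read at 1 h post-dosing. Primary: single 10 uM, duplicate; follow-up: concentration series. Activity = signal loss vs acetonitrile baseline, with positive and negative controls on every plate.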
# [6] = biological target: human CYP1A2, CYP1A2 (gene 1544) (UniProt P05177); experiment: NVS_ADME_hCYP1A2: NovaScreen (NVS) CYP450-related Enzyme Activity (ADME) Assay for human CYP1A2 (AID 2283102; active = hit-call score of the fitted dose curve at least 0.9, where 1 is the maximum)
# human CYP1A2, CYP1A2 (gene 1544), sequence (P05177 whole entry, looked up): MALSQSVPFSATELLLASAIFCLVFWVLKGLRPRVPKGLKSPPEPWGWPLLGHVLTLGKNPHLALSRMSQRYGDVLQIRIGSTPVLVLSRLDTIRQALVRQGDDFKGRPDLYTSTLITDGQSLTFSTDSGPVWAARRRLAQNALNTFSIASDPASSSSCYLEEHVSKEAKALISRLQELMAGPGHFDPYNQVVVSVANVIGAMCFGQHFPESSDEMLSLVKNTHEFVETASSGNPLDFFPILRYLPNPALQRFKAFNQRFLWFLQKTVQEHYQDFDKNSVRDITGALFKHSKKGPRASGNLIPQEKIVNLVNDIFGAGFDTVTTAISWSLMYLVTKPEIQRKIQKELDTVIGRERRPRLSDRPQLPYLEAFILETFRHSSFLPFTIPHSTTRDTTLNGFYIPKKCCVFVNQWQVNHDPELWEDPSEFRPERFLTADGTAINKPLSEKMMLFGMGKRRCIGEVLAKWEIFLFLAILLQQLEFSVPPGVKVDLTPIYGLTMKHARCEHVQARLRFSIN
# Summary of the method: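 Inhibition scored as decrease in fluorescent product versus acetonitrile negative control. Enzyme: insect-cell recombinant human CYP1A2, substrate-specific, cell-free. Reading at 0.5 h; 10 uM duplicate initial screen with positive and negative controls on every plate.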
# [7] = biological target: Cytochrome P450 2C19 (Homo sapiens) (UniProt P33261); experiment: NVS_ADME_hCYP2C19: NovaScreen (NVS) CYP450-related Enzyme Activity (ADME) Assay for human CYP2C19 (AID 2283113; active = hit-call score of the fitted dose curve at least 0.9, where 1 is the maximum;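 also: potency for inhibition seen as loss of fluorescent signal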)
# Summary of the method: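 Biochemical CYP2C19 inhibition screen: insect-cell recombinant protein plus fluorescent substrate, 1 h, fluorescence intensity. Acetonitrile defined baseline activity. Single 10 uM concentration in duplicate, with concentration-response follow-up for actives.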
# [8] = biological target: human CYP2D6, CYP2D6 (gene 1565) (UniProt P10635); experiment: NVS_ADME_hCYP2D6: NovaScreen (NVS) CYP450-related Enzyme Activity (ADME) Assay for human CYP2D6 (AID 2283107; active = hit-call score of the fitted dose curve at least 0.9, where 1 is the maximum)
# human CYP2D6, CYP2D6 (gene 1565), sequence (P10635 whole entry, looked up): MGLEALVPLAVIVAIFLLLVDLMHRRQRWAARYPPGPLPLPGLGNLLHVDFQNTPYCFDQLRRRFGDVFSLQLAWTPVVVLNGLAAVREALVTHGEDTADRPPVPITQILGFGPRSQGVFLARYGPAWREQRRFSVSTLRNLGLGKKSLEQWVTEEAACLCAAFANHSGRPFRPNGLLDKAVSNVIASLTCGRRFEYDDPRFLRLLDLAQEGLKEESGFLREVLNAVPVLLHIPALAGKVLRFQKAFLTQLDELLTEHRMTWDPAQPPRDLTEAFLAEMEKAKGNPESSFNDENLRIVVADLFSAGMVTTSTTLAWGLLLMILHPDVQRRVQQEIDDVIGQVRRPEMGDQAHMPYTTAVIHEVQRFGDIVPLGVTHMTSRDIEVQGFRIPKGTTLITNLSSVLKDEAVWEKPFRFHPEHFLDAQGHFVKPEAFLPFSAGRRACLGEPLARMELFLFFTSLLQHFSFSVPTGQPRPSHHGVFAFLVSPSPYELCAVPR
# Summary of the method: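 Biochemical fluorescence assay, insect-cell-derived enzyme. Read at 1 h; inhibition taken from loss of signal against acetonitrile. Screened at 10 uM in duplicate, with concentration series for actives.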
# [9] = biological target: human CYP19A1, CYP19A1 (gene 1588) (UniProt P11511); experiment: NVS_ADME_hCYP19A1: NovaScreen (NVS) CYP450-related Enzyme Activity (ADME) Assay for human CYP19A1 (AID 2283098; active = hit-call score of the fitted dose curve at least 0.9, where 1 is the maximum;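 as to AC50: potency for inhibitors seen as loss of fluorescent enzyme signal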)
# human CYP19A1, CYP19A1 (gene 1588), sequence (P11511 whole entry, looked up): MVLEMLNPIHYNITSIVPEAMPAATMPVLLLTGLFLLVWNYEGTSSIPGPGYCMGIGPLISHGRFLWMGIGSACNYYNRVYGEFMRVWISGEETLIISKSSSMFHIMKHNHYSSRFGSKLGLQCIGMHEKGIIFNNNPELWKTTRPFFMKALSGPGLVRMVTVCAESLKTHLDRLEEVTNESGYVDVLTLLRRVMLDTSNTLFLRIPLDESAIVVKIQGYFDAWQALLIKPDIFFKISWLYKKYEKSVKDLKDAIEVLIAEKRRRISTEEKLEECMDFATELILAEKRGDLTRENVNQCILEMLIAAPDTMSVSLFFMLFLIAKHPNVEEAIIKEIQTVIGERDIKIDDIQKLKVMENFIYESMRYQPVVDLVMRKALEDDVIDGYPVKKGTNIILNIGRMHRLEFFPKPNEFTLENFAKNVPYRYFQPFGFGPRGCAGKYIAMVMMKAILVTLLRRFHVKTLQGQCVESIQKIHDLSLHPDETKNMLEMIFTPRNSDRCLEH
# Summary of the method: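 Cell-free enzyme assay with recombinant protein and a specific fluorogenic substrate, read by fluorescence intensity 0.5 h after dosing. Primary screen ran in duplicate at 10 uM; actives were retested in concentration series. Loss of signal versus acetonitrile baseline.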
# [10] = biological target: Cytochrome P450 3A4 (Homo sapiens) (UniProt P08684); experiment: NVS_ADME_hCYP3A4: NovaScreen (NVS) CYP450-related Enzyme Activity (ADME) Assay for human CYP3A4 (AID 2283110; active = hit-call score of the fitted dose curve at least 0.9, where 1 is the maximum)
# Cytochrome P450 3A4 (Homo sapiens), sequence (P08684 whole entry, looked up): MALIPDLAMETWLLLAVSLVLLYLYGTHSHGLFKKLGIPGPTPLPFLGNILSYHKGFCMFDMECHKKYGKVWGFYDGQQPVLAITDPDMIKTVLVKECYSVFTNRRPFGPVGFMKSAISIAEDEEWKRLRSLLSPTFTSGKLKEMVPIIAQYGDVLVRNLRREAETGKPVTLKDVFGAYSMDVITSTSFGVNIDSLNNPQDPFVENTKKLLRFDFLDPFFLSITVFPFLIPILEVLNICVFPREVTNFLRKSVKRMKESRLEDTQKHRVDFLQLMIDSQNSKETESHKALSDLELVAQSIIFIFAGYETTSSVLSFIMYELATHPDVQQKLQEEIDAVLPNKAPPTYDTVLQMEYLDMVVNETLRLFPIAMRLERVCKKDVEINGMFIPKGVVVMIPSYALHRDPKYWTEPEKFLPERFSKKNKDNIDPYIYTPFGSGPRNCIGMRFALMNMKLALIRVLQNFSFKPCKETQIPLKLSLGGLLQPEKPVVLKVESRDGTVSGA
# Summary of the method: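 Cell-free assay using insect-cell-expressed human CYP3A4 with a fluorogenic substrate; fluorescence intensity was read 0.33 hour after dosing. Loss of signal relative to acetonitrile vehicle indicated inhibition. Primary single-concentration screen at 10 uM, in duplicate, then concentration series.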
# [11] = biological target: human CYP2A6, CYP2A6 (gene 1548) (UniProt P11509); experiment: NVS_ADME_hCYP2A6: NovaScreen (NVS) CYP450-related Enzyme Activity (ADME) Assay for human CYP2A6 (AID 2283099; active = hit-call score of the fitted dose curve at least 0.9, where 1 is the maximum)
# Summary of the method: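 Loss of fluorescence signal relative to acetonitrile vehicle reported CYP2A6 inhibition in a cell-free system using insect-cell-derived enzyme. Readings were taken at 0.5 h; top concentration in follow-up dose series was 20 uM.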
# [12] = biological target: human CYP2C9, CYP2C9 (gene 1559) (UniProt P11712); experiment: NVS_ADME_hCYP2C9: NovaScreen (NVS) CYP450-related Enzyme Activity (ADME) Assay for human CYP2C9 (AID 2283108; active = hit-call score of the fitted dose curve at least 0.9, where 1 is the maximum)
# human CYP2C9, CYP2C9 (gene 1559), sequence (P11712 whole entry, looked up): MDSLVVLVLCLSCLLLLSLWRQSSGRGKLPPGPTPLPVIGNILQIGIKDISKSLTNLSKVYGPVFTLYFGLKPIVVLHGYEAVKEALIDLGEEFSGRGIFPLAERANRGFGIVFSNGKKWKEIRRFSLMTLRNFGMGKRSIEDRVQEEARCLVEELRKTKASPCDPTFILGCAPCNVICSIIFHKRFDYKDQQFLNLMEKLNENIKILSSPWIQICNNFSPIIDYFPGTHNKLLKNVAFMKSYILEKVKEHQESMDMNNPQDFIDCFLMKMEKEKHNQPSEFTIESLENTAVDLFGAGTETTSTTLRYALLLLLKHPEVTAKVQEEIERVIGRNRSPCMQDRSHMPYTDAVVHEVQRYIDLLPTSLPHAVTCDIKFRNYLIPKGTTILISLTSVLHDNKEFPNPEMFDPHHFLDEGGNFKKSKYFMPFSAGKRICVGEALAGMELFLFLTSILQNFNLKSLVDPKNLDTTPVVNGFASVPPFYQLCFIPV
# Summary of the method: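 Cell-free assay of recombinant human CYP2C9 produced in Sf9 cells, with enzyme activity read by fluorescence intensity 0.75 h after compound addition. Loss of signal versus an acetonitrile negative control indicates inhibition. Primary screen used 10 uM in duplicate; actives were retested in concentration series.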
# [13] = read-out: Interleukin-8 (IL8), CXCL8 (gene 3576); experiment: BSK_SAg_IL8: BioMAP Diversity Plus: SAg Assay for Interleukin-8 (IL8) Biomarker Activity (AID 2283094); settings: primary human HUVEC with PBMC; actives raise or lower the signal
# Summary of the method: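 Human umbilical vein endothelial cells co-cultured with peripheral blood mononuclear cells; IL-8 measured by ELISA 24 h after chemical dosing. Bidirectional concentration-response fitting used DMSO as negative control and activity baseline.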
# [14] = biological target: Cytochrome P450 2C18 (Homo sapiens) (UniProt P33260); experiment: NVS_ADME_hCYP2C18: NovaScreen (NVS) CYP450-related Enzyme Activity (ADME) Assay for human CYP2C18 (AID 2283103)
# Cytochrome P450 2C18 (Homo sapiens), sequence (P33260 whole entry, looked up): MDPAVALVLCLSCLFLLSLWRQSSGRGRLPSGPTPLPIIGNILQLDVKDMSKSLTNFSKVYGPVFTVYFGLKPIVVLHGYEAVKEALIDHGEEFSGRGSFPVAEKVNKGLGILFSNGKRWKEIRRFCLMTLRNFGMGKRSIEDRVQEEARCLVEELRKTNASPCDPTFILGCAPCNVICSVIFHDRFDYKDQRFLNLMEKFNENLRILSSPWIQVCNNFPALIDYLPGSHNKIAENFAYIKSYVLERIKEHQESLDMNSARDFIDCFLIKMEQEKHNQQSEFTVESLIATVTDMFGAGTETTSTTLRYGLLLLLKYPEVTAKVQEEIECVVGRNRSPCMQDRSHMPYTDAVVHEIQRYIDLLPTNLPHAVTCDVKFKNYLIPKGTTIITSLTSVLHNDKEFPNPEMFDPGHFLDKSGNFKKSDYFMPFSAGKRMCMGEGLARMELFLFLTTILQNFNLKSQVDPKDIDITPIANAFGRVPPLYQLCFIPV
# Summary of the method: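 Cell-free recombinant human CYP2C18 with fluorogenic substrate; fluorescence intensity read 0.5 h after dosing. Single-point screen at 10 uM in duplicate, then concentration-response up to 20 uM; loss of signal fitted against acetonitrile baseline.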
# [15] = biological target: human CYP1A1, CYP1A1 (gene 1543) (UniProt P04798); experiment: NVS_ADME_hCYP1A1: NovaScreen (NVS) CYP450-related Enzyme Activity (ADME) Assay for human CYP1A1 (AID 2283100; active = hit-call score of the fitted dose curve at least 0.9, where 1 is the maximum)
# human CYP1A1, CYP1A1 (gene 1543), sequence (P04798 whole entry, looked up): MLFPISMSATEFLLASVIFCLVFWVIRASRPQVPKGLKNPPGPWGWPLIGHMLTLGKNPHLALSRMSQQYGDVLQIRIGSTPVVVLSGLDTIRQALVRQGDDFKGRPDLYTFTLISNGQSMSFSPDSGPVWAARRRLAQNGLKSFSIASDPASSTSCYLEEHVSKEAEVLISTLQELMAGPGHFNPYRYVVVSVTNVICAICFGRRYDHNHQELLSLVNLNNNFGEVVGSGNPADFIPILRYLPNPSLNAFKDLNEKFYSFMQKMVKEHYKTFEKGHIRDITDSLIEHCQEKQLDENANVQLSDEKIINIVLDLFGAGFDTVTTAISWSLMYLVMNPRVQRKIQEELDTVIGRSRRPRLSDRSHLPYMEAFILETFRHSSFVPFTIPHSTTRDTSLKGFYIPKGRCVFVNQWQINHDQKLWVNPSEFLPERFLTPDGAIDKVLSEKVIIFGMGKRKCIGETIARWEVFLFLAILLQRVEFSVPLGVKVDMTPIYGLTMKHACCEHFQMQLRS
# Summary of the method: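 Inhibition of recombinant CYP1A1 turnover was assessed fluorometrically in a biochemical format 1 h after compound exposure. Testing began at 10 uM in duplicate and progressed to concentration series reaching 20 uM, with on-plate positive and negative controls.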
# [16] = biological target: rat CYP2A1, Cyp2a1 (gene 24894) (UniProt P11711); experiment: NVS_ADME_rCYP2A1: NovaScreen (NVS) CYP450-related Enzyme Activity (ADME) Assay for rat CYP2A1 (AID 2283114)
# rat CYP2A1, Cyp2a1 (gene 24894), sequence (P11711 whole entry, looked up): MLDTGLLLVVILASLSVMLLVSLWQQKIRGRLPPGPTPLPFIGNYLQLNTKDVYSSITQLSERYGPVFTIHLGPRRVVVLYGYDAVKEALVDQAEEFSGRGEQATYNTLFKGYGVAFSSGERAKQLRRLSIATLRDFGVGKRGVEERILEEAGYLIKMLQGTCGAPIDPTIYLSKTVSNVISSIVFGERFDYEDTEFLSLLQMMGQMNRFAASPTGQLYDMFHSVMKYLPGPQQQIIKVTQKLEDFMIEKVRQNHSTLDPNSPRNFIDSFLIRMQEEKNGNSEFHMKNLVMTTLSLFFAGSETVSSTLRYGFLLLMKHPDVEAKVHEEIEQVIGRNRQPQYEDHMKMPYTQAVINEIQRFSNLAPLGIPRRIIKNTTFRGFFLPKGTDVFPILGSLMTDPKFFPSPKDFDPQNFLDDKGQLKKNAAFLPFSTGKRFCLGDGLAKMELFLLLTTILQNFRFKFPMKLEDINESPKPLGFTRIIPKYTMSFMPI
# Summary of the method: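 Recombinant rat CYP2A1, cell-free, fluorogenic substrate turnover read by fluorescence intensity 0.75 h after dosing. Primary screen at 10 uM in duplicate; actives rerun as concentration-response up to 20 uM; loss of signal versus acetonitrile control.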
# [17] = biological target: rat CYP2A2, Cyp2a2 (gene 24895) (UniProt P15149); experiment: NVS_ADME_rCYP2A2: NovaScreen (NVS) CYP450-related Enzyme Activity (ADME) Assay for rat CYP2A2 (AID 2283116; active = hit-call score of the fitted dose curve at least 0.9, where 1 is the maximum)
# rat CYP2A2, Cyp2a2 (gene 24895), sequence (P15149 whole entry, looked up): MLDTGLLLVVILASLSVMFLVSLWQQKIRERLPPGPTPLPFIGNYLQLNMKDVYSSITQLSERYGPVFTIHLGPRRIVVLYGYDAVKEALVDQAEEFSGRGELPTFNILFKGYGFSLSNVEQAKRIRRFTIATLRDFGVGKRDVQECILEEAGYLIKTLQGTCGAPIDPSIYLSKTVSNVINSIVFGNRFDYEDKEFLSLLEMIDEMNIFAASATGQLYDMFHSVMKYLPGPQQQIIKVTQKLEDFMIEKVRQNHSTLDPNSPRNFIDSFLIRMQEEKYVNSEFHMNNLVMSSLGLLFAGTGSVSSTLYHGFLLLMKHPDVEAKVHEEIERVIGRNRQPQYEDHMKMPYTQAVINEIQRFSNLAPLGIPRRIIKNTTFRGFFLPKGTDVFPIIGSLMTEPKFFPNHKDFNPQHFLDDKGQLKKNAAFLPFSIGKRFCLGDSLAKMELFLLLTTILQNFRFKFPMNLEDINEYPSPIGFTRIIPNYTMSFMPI
# Summary of the method: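 Cell-free recombinant rat CYP2A2 activity with fluorogenic substrate, fluorescence read 0.2 h after dosing. Chemicals screened at 10 uM in duplicate, hits then run in concentration-response up to 20 uM; signal loss versus acetonitrile baseline.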
smiles,measurement,setting,value
CCOP(=S)(OCC)SCSP(=S)(OCC)OCC,outcome,[1],inactive
same,outcome,[2],inactive
same,AC50,[3],20 µM (active)
same,outcome,[4],inactive
same,outcome,[5],inactive
same,outcome,[6],inactive
same,AC50,[7],4.36 µM (active)
CCC(C)(C)c1ccc(O)c(C(C)(C)CC)c1,AC50,[1],20.8 µM (active)
same,AC50,[2],9.42 µM (active)
same,AC50,[3],7.43 µM (active)
same,AC50,[4],14.6 µM (active)
COc1cc2c(cc1OC)[C@@]13CCN4CC5=CCO[C@H]6CC(=O)N2[C@H]1[C@H]6[C@H]5C[C@H]43,AC50,[8],5 µM (active)
Nc1ncc([N+](=O)[O-])s1,outcome,[1],inactive
same,outcome,[2],inactive
same,outcome,[3],inactive
same,outcome,[4],inactive
CC(=O)C=C(C)C,outcome,[9],inactive
O=[N+]([O-])c1ccc2c3c(cccc13)CC2,outcome,[1],inactive
same,outcome,[2],inactive
same,outcome,[3],inactive
same,outcome,[4],inactive
CCC[CH2][Sn]([Cl])([Cl])[Cl],outcome,[9],inactive
CC(C)(c1ccccc1)c1ccc(O)c(C(C)(C)c2ccccc2)c1,AC50,[1],11.4 µM (active)
same,AC50,[2],8.97 µM (active)
same,AC50,[3],6 µM (active)
same,AC50,[4],13 µM (active)
same,outcome,[10],inactive
NC(=S)Nc1ccccc1,outcome,[1],inactive
same,outcome,[2],inactive
same,outcome,[3],inactive
same,outcome,[4],inactive
CC(C)(C)c1cc(O)ccc1O,AC50,[1],11.4 µM (active)
same,AC50,[2],3.17 µM (active)
same,AC50,[3],1.94 µM (active)
same,AC50,[4],15.3 µM (active)
same,outcome,[11],inactive
same,AC50,[8],7.54 µM (active)
same,AC50,[12],5.93 µM (active)
same,outcome,[10],inactive
same,AC50,[7],5.9 µM (active)
COC(=O)c1sccc1S(=O)(=O)NC(=O)Nc1nc(C)nc(OC)n1,outcome,[1],inactive
same,outcome,[2],inactive
same,outcome,[3],inactive
same,outcome,[4],inactive
CC(=O)OC(c1ccccc1)C(Cl)(Cl)Cl (configuration not stated),outcome,[1],inactive
same,outcome,[2],inactive
same,outcome,[3],inactive
same,outcome,[4],inactive
Nc1ccc(-c2ccc(N)c(Cl)c2)cc1Cl,outcome,[1],inactive
same,outcome,[2],inactive
same,outcome,[13],inactive
same,outcome,[3],inactive
same,AC50,[4],8.93 µM (active)
same,AC50,[12],1.24 µM (active)
same,AC50,[7],2.34 µM (active)
O=C1C2(Cl)C3(Cl)C4(Cl)C(Cl)(Cl)C5(Cl)C3(Cl)C1(Cl)C5(Cl)C24Cl (configuration not stated),AC50,[1],10.6 µM (active)
same,AC50,[2],5.7 µM (active)
same,AC50,[13],26.2 µM (active)
same,AC50,[3],4.64 µM (active)
same,AC50,[4],6.17 µM (active)
same,AC50,[5],2.02 µM (active) and 4.09 µM (active) and 1.02 µM (active)
same,AC50,[14],0.519 µM (active)
same,AC50,[12],82.1 nM (active) and 2.8 µM (active) and 487 nM (active)
same,outcome,[10],inactive
same,AC50,[7],458 nM (active) and 1.44 µM (active) and 374 nM (active)
[O-][Cl+2]([O-])O,AC50,[9],5.58 µM (active)
CC1(C)Cc2cccc(O)c2O1,outcome,[1],inactive
same,outcome,[2],inactive
same,outcome,[3],inactive
same,outcome,[4],inactive
COP(=S)(OC)Oc1cc(Cl)c(Cl)cc1Cl,outcome,[1],inactive
same,outcome,[2],inactive
same,outcome,[3],inactive
same,outcome,[4],inactive
CCN1CCC2(CC1)COc1cc3c(cc12)N(C(=O)c1ccc(-c2ccc(-c4nnc(C)o4)cc2C)cc1)CC3,AC50,[1],30.8 µM (active)
same,AC50,[2],12.6 µM (active)
same,AC50,[13],12.3 µM (active)
same,AC50,[3],6.95 µM (active)
same,AC50,[4],12.7 µM (active)
same,AC50,[7],2.84 µM (active)
CC1(C)CCC(Cc2ccc(Cl)cc2)C1(O)Cn1cncn1 (configuration not stated),outcome,[15],inactive
same,AC50,[12],0.419 µM (active)
same,AC50,[10],2.75 µM (active)
same,AC50,[7],0.304 µM (active)
same,AC50,[16],2.5 µM (active)
same,AC50,[17],40.4 nM (active)
O=C(O)C(F)(F)C(F)(F)C(F)(F)C(F)(F)C(F)(F)C(F)(F)F,outcome,[1],inactive
same,outcome,[2],inactive
same,outcome,[3],inactive
same,outcome,[4],inactive
CCOP(=S)(OCC)Oc1ccc(S(C)=O)cc1 (configuration not stated),outcome,[1],inactive
same,outcome,[2],inactive
same,outcome,[3],inactive
same,outcome,[4],inactive
same,AC50,[12],3.31 µM (active)
same,AC50,[7],0.528 µM (active)
Clc1ccc(C2(Cn3cncn3)CC(Br)CO2)c(Cl)c1 (configuration not stated),AC50,[9],5.55 µM (active)
same,outcome,[15],inactive
same,AC50,[5],1.16 µM (active)
same,AC50,[14],6.47 µM (active)
same,AC50,[12],6.63 µM (active)
same,AC50,[10],2 µM (active)
same,AC50,[7],0.243 µM (active)
same,AC50,[16],0.577 µM (active)
same,AC50,[17],82.9 nM (active)
Cn1sc(Cl)cc1=O,outcome,[1],inactive
same,AC50,[2],16.9 µM (active)
same,AC50,[3],6.46 µM (active)
same,outcome,[4],inactive
same,outcome,[6],inactive
same,AC50,[10],2.77 µM (active)
same,AC50,[7],5.77 µM (active)
CCC(=O)C(CC(C)N(C)C)(c1ccccc1)c1ccccc1 (configuration not stated),outcome,[1],inactive
same,outcome,[2],inactive
same,outcome,[13],inactive
same,outcome,[3],inactive
same,outcome,[4],inactive
same,AC50,[8],1.23 µM (active)
CC(=O)C(Cl)C(=O)N(C)C (configuration not stated),outcome,[1],inactive
same,AC50,[2],7.81 µM (active)
same,AC50,[3],20 µM (active)
same,outcome,[4],inactive
